# The list is not random: actives were taken first. Their share in the collection is about 11%.
# HEK293 tox – HEK 293 cell cytotoxicity; 94,000 tested, 6.6% active; AID 1345083; HEK 293 viability, ATP luminescence (CellTiter-Glo), 48-72 h; Potency, µM (series often up to 115 µM), for the others: at the highest dose activity change, negative = cytotoxicity, usual class: inhibitors; also: nearly all actives have a fitted effect of over 60% in size
#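 Cells seeded first (HEK 293, 250 cells/well), then compound added by pintool. Incubation ran 48 or 72 hr at 37 degree Celsius. CellTiter-Glo was added and luminescence imaged after 10 min at room temperature.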
# 3T3 cytotox – cytotoxic compounds in NIH 3T3 cells; NIH 3T3 viability, CellTiter-Glo ATP luminescence, 48-72 h; Potency, µM (top dose mostly 96.7 µM), inactives show top-dose activity change, negative = cytotoxicity, actives largely listed as inhibitors; 94,000 tested, 4.3% active; also: nearly all actives have a fitted effect of over 55% in size
#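 Cytotoxicity was measured by CellTiter-Glo ATP luminescence after 48 or 72 h compound exposure at 37 °C. Mouse NIH 3T3 fibroblasts were seeded at 400 cells/well and dosed by 23 nL pin transfer.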
# Luciferase inh – inhibitors of firefly (Photinus pyralis) luciferase; 76,000 tested, 2.5% active; purified P. pyralis luciferase, luminescence, biochemical; Potency, µM (titrated, usually from 115 µM), most hits filed as inhibitors; also: nearly all actives have a fitted effect of over 65% in size
#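 Inhibitors were tested against purified firefly luciferase in a biochemical, low-substrate format (both substrates at 10uM) and luminescence measured with a CCD imager.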
# hNpr1 antagonist – antagonists of human natriuretic peptide receptor Npr1. P16066. Potency, µM (doses to about 46.3 µM), without a hit: top-dose activity change, negative = inhibition, most hits filed as inhibitors. AID 1347048. 76,000 tested, 1.6% active. HEK293 hNpr1 GloSensor cGMP, ANP-stimulated luminescence; calls by dose curve; also: nearly all actives have a fitted effect of over 60% in size
# Target sequence (P16066 whole entry, looked up): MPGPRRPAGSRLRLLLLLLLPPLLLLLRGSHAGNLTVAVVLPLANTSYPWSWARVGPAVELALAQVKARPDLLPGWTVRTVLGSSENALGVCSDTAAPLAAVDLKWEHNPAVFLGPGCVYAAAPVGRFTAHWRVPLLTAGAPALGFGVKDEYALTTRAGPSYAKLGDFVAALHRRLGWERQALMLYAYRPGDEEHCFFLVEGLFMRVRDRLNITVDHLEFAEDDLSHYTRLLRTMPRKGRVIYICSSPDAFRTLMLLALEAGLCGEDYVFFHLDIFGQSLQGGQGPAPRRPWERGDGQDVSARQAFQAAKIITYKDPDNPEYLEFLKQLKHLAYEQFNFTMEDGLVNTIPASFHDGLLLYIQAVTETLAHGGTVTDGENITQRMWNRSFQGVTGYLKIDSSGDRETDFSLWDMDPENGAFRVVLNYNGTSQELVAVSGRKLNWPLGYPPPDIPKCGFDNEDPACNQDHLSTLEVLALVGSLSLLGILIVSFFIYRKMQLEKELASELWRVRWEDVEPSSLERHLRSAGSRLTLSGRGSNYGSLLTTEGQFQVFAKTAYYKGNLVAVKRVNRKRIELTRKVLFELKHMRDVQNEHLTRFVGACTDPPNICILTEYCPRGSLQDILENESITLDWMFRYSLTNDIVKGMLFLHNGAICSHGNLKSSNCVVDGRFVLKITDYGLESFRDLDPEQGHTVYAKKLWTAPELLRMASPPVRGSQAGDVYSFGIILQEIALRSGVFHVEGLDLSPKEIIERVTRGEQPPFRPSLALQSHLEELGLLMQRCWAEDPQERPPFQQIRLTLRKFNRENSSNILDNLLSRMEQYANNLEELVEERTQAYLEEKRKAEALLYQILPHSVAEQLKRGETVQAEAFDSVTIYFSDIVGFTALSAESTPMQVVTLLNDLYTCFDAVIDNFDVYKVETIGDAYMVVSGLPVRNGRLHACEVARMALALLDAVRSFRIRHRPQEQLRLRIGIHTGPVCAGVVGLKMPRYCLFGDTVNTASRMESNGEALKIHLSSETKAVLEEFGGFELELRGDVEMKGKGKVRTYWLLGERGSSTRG
#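 HEK293 cells stably expressing human Npr1 and cGMP GloSensor pGS-40F, loaded 2 h with 2% GloSensor reagent, given compound 30 min at room temperature. Luminescence read before and 20 min after 0.1 nM hNppA.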
# Numbers without * were called inactive; i = inactive; ? = inconclusive; / = no result given; [ ] = another dose, or the depositor's remark. Unless noted, calls follow the shape of the dose curve; as a rule, active = well fitted curve in the direction sought with a large enough effect; inconclusive = small, poorly fitted or top-dose-only effect, or another doubt; inactive = no such curve, though single readings can be large; an effect the other way counts as inactive or inconclusive. % is scaled to controls: 0 for no effect and ±100 for the full control effect; potency is read from the fitted curve at half-maximal effect.
SMILES,HEK293 tox,3T3 cytotox,Luciferase inh,hNpr1 antagonist
C=CCNC(=O)[C@@H]1Cc2cn(Cc3cc(C)on3)c3cccc(c23)[C@H](CC(C)C)N1,71µM*,79µM*,i,1%[70.6 µM]
CC(C)C[C@@H]1N[C@H](C(=O)NCc2cccs2)Cc2cn(CC3CC3)c3cccc1c23,63µM*,71µM*,i,-18%[70.6 µM]
COc1ccc(OC)c(CNC(=O)C2(C)CCCCC(=O)N2)c1 (centres undefined),9%,i,i,0%
COc1ccccc1C(=O)NC1CCCc2c1[nH]c1c(Cl)cccc21 (centres undefined),?,?,i,5%
O=C(c1ccc(F)c(Cl)c1)N1CCC[C@H]1c1nc(-c2ccccc2)no1,?,-29%,i,-13%
Cc1cccc(C2CCCN(C(=O)c3cn(CCc4ccccc4)nn3)C2)c1 (centres undefined),40µM*,?,i,-4%
O=C(NCc1ccc(F)cc1)C1CCCN(Cc2cccc(-c3cccs3)c2)C1 (centres undefined),40µM*,?,/,/
O=C(NCC1CC1)c1cccc(OC2CN(Cc3ccc(OC(F)(F)F)cc3)C2)c1,?,?,i,-11%
CCCCn1c(=O)c(C(=O)N2CCN(C(C)=O)CC2)nc2cccnc21,0%,-21%,/,/
CC(C)c1noc(-c2cn(C3CCN(C(=O)c4ccc(F)cc4)C3)nn2)n1 (centres undefined),?,-26%,i,-5%
Cc1nc(-c2ccccc2)n(CC(=O)Nc2ccc(Cl)cc2)c(=O)c1CCO,?,-29%,i,-18%
COc1ccc(-c2cc(-c3c(C)noc3C)c3cncn3c2)cc1OC,?,22µM*,i,-6%[70.6 µM]
O=C(COc1ccccc1)NC1CCCc2c1[nH]c1ccc(F)cc21 (centres undefined),?,-15%,i,-2%
COCCOCc1nc(C2CCCN2C(=O)NCc2ccc(OC)cc2)no1 (centres undefined),i,i,/,/
COc1ccc(C(=O)N[C@H]2C[C@@H](Cc3cc(COc4ccccc4)on3)C2(C)C)cc1,?,28µM*,i,?
OC[C@@H]1CNC[C@H]1C1CCN(Cc2cccc(C(F)(F)F)c2)CC1,79µM*,?,i,7%
CC(C)Cn1c(=O)c(C(=O)NCc2ccc(C(F)(F)F)cc2)nc2cccnc21,-16%,-15%,/,/
CNC(=O)CCn1ncc2cc(OC3CCc4cccc(-c5cccc(CO)c5)c43)ccc21 (centres undefined),79µM*,?,?,-1%[70.6 µM]
CN(C)c1cccc(-c2cnc(Nc3ccncc3)c3c2CCO3)c1,56µM*,50µM*,i,-13%[70.6 µM]
COc1cc(-c2ccc(-c3nc(CC(C)C)no3)cn2)cc(OC)c1OC,?,?,i,1%
Cc1nc(-c2ccc(F)cc2)n(CC(=O)NCc2ccc3c(c2)OCO3)c(=O)c1CCO,-17%,?,i,-5%
CCN1CC(CN(C)Cc2cn(-c3ccccc3C)nc2-c2ccc(OC)c(F)c2)CC1=O (centres undefined),22µM*,?,i,0%
CC(C)CN(Cc1cccnc1)C1CN(C(=O)NCc2ccccc2)C1,0%,-17%,i,-3%
O=C(C1CCN(c2nccc(Nc3ccccc3Cl)n2)CC1)N1CCC(c2ccccc2)CC1,32µM*,40µM*,/,/
O=C(NCCCc1nc2ccccc2[nH]1)C1CC(=O)N(c2n[nH]c3ccccc23)C1 (centres undefined),-3%,-16%,i,-3%
CC(=O)Nc1ccc(C(=O)NC[C@@H]2C=C(C)[C@H](CC(=O)NCCN3CCOCC3)C[C@H]2C(C)C)cc1,-10%,2%,45µM*,6%
COc1ccc(S(=O)(=O)N2C[C@@H]3C[C@H](C2)c2ccc(NC(=O)c4cnccn4)c(=O)n2C3)cc1,4%,1%,i,0%
COc1ccc(-n2c(=O)c(C(=O)N3CCC(C#N)CC3)nc3cccnc32)cc1,i,-9%,/,/
CC1=C[C@@H](CNC(=O)CCCC(=O)O)[C@H](C(C)C)C[C@H]1Cc1nc2ccc(Cl)cc2[nH]1,-9%,-30%,i,0%
Cc1nn(-c2ccccc2)c2c1C(C)N(C1CN(C(=O)NC3CCCC3)C1)C2=O (centres undefined),?,28µM*,/,/
